Substitutions are numbered along the chain they refer to. The full ranking holds about 5,800 sequences; the median of “enrichment r” is about 0.54, and the highest 2% start at about 16. For the sample, the highest values were picked, then their nearest neighbours and some sequences at random.

B1: chr22:41636480:41636706:+|CDS|ENSG00000196419|unk|FALSE|unique (ssRNA)
RNA: GGGAGUUCUACAGUCCGACGAUCAUGGGCCACGGAUCUGACUACUCACUCAGUGAAGUGCUGUGGGUCUGUGCCAACCUCUUUAGUGAUGUCCAAUUCAAGAUGAGUCAUAAGAGGAUCAUGCUGUUCACCAAUGAAGACAACCAACAGAGGAUUGAGCAUCA
B2: chr1:223774945:223775046:+|3pUTR|ENSG00000162909|msi1|total|mutant (ssRNA)
RNA: GGGAGUUCUACAGUCCGACGAUCAAAUACACUUUGUAUCUGGACCUCAAAAUUAUGGGAACAUUUACUUAAACGGAUGAUCACCGCUGAAAAUAAUGAUACUGUCAAUUUGAGACCGCAGAAGUUUCACACAUCAAAGUAAAACAACAGAGGAUUGAGCAUCA
B3: chr2:108783740:108783841:+|CDS_3pUTR|ENSG00000153201|msi1_unk|FALSE|overlapping (ssRNA)
RNA: GGGAGUUCUACAGUCCGACGAUCCAAUAAUUCUCAAUUUGUUAUAACACUGAAGAAAGCAGAACAUUUGGACUUUAAGCAUGUAGUAUUUGGGUUUGUUAAGGAUGGCAUGGAUACUGUGAAAAAGAUUGAAUCAUUUGGUUCCAACAGAGGAUUGAGCAUCA
B4: chr16:61647241:61654101:-|three_prime_utr|ENSG00000150394|control|control|control (ssRNA)
RNA: GGGAGUUCUACAGUCCGACGAUCAAAGAAACUUGACAGUGGAUUAUAAAUAAAUCACUGGAACUGAGCAUUCUGUAAUAUUCUAGGGUCACUCCCCUUAGAUACAACCAAUGUGGCUAUUUGUUUUAGAGGCAAGUUUAGCACCAACAGAGGAUUGAGCAUCA
B5: chr1:62864655:62864756:+|3pUTR|ENSG00000125703|unk|FALSE|unique (ssRNA)
RNA: GGGAGUUCUACAGUCCGACGAUCUUUGUUAACUGUGAUAUGCAUACACUUAUAUAAGCAGAAUUAUGAGUUAAAGUAAUACUUAGCAAUAUGAUUUUAUAAUGGCUCCUCAUUAUGCUUGCUGUUGAACCUUUUAUGAGGAGUCAACAGAGGAUUGAGCAUCA
B6: chr6:145382534:145384023:-|three_prime_utr|ENSG00000112425|control|control|control (ssRNA)
RNA: GGGAGUUCUACAGUCCGACGAUCUCAACAUGAUUUAACAGAUCUAUAUGUUAAAGGAGAAAAAGAUAUGUGGAUGCUAUCAAUAGUAGCUGAAAAGCAUUUUCAGAAAUCUGUAAGUAGAGGAAAUGUAUUCAUAUGUUUCUACAACAGAGGAUUGAGCAUCA
B7: chr12:89642165:89642281:-|CDS|ENSG00000070961|unk|total|mutant (ssRNA)
RNA: GGGAGUUCUACAGUCCGACGAUCGCCAAAAACCUUUCUUCAAUCCGUAUGGGAAGCAUUACAAGAUGUCACUUUAAUUAUAUCCGAAAUUGCAGCCACCGUAUCAUUGGGCCUUUCUUUUUAUCAGCCUCCAGAAGGGGAUAACAACAGAGGAUUGAGCAUCA
B8: ENSG00000070961:be:win_6051|3pUTR|ENSG00000070961|bound_else_gene|NA|bound_elsewhere_windowed (ssRNA)
RNA: GGGAGUUCUACAGUCCGACGAUCCAGAAAUUUCCAGAGCAUUAUGUAGGUAGAAAAAAAUGCAAGCAAGCUGUUAAAGAUCUUGGAUCCCAUUAUAUAGUAUGUAUAGCUGAAAUCUGUAAUUCAAUCACUUUUUCUCUUUUACAACAGAGGAUUGAGCAUCA
B9: chr3:97755980:97756081:+|3pUTR|ENSG00000080224|unk|FALSE|unique (ssRNA)
RNA: GGGAGUUCUACAGUCCGACGAUCUAAUUAAAAAUCUCUUUCCUACCUUUAGUAAUUUGUAGGAUGAACUGUAUGCAUUUAGAUAGAAAUUGCUUUUGUUAAAUUUACAUUUAAACACAUCUUCAUUCACUUAGAGAAGCCAUACAACAGAGGAUUGAGCAUCA
B10: chr8:42175503:42175666:-|3pUTR|ENSG00000104368|msi1|total|mutant (ssRNA)
RNA: GGGAGUUCUACAGUCCGACGAUCAUGAAAGCAUGUCUCAACCGUAAAAGAUAACAAGAUCUUUCAGGAAAGACGGAUUGCAUCCGAAACCGACAGUAUAUUUACCGUCACAAGAGCCCAGCAGGGCCUCAAAGUUGGGGCAGGCAACAGAGGAUUGAGCAUCA
B11: chr8:74853834:74853946:+|3pUTR|ENSG00000137558|unk|total|mutant (ssRNA)
RNA: GGGAGUUCUACAGUCCGACGAUCAAGUGCUUUUUUUUUUCUGAAUUAAUCCGGUAUUGGUAAAAUAUAUUUUUAAAUUCCGUCCGCUUUAUAAACACAAUCCGAAUUACAAUUAAUUAACAGAGGUAUAAUUGUCUCACUUUCCAACAGAGGAUUGAGCAUCA
B12: chr12:123662440:123662541:+|3pUTR|ENSG00000111358|unk|FALSE|unique (ssRNA)
RNA: GGGAGUUCUACAGUCCGACGAUCAAUGGAAAUCACAAUUUUAAGUCUAGGAAAUAAAGUAUUAUAUAUACUUUCAAACAAGCUAGCAAGGCUUUUAUUAUUACUUUUUUAUUUGAAAUAUCUUAUAUAUUUGGUUAGUUCUGUCAACAGAGGAUUGAGCAUCA
B13: chr3:62294137:62294238:+|3pUTR|ENSG00000144724|msi1|FALSE|unique (ssRNA)
RNA: GGGAGUUCUACAGUCCGACGAUCUGAGACCCUUUAGUUAUUCUCCAUUAAUGCUUCUUAGUUUGUAAUACCAUACCUCACAGUAGGUAGAAGAAUGAAAACUUCUGCAGGUGUGUAAUUUUGAAACUAGUCCUCUAAAAAUUCCAACAGAGGAUUGAGCAUCA
B14: chr8:42175503:42175666:-|3pUTR|ENSG00000104368|msi1|FALSE|unique (ssRNA)
RNA: B10 RNA with C41U, C42A, C83U, C84A, C89U, C90A, C104U, C105A
B15: ENSG00000070961:be:win_6001|3pUTR|ENSG00000070961|bound_else_gene|NA|bound_elsewhere_windowed (ssRNA)
RNA: GGGAGUUCUACAGUCCGACGAUCCAAGACAUGCUUAGUGUGUAUUUCUCUCUUUGAGACACUGUAAUUUCUACCAGAAAUUUCCAGAGCAUUAUGUAGGUAGAAAAAAAUGCAAGCAAGCUGUUAAAGAUCUUGGAUCCCAUUCAACAGAGGAUUGAGCAUCA
B16: chr3:97755980:97756081:+|3pUTR|ENSG00000080224|unk|total|mutant (ssRNA)
RNA: B9 RNA with U49C, A50C, U59C, A60C, U79C, A80C, U83C, A84C, U131C, A132C
B17: chr8:74853834:74853946:+|3pUTR|ENSG00000137558|unk|FALSE|unique (ssRNA)
RNA: B11 RNA with C50U, C51A, C79U, C80A, C83U, C84A, C101U, C102A
B18: chr19:42216679:42217007:-|CDS|ENSG00000160570|control|control|control (ssRNA)
RNA: GGGAGUUCUACAGUCCGACGAUCCUUUCUGCUGGAUGAGGCUCCUGGCGCCGCCGGAGGCUUAGCCCGGGCCCGCAGCGGCCUAGAGCUCCUGCUGGAGCUGGAGCGCCGCGGGCAGUGCGACGAGAGCAACCUGCGGCUGCUCAACAGAGGAUUGAGCAUCA
B19: chr1:111117940:111118053:-|3pUTR|ENSG00000156171|unk|total|mutant (ssRNA)
RNA: GGGAGUUCUACAGUCCGACGAUCAGGCUGACAGUAACACUGAUGAAUGCUGAUAAUCAGGAAACAUGAAAGAAGCCAUUUGACCGAUUAUUCUAAAGGAUAUCAUCAAGAAGACUAUUAAAAACACCUAUGCCUAUACUUUUUCAACAGAGGAUUGAGCAUCA
B20: chr8:76983344:76983445:-|CDS|ENSG00000164751|msi1|total|mutant (ssRNA)
RNA: GGGAGUUCUACAGUCCGACGAUCAGCCACCAGUGGCAAAGAAUGCGCUCUAUGUGGAGAGUGGCCCACCAUGCCUCACACCACCGGAUGUGAGCAUAUUUUCUGUUAUUUCUGUGCUAAGAGCCGUUUCUUAUUUGACGUGUACAACAGAGGAUUGAGCAUCA
B21: chr12:101746137:101746238:-|3pUTR|ENSG00000111670|msi1|total|mutant (ssRNA)
RNA: GGGAGUUCUACAGUCCGACGAUCGGUCCGUAAAUUAUUGCAGGCCACCUGUGUCUUUGUCAUACAUUCUUCUUGCUGUUGUUCCGUUUGUUUUUUUUCAAACAACCCUCUAAAAAUGUAAAAACCAUGUUCCGCUUGCAGCUGCAACAGAGGAUUGAGCAUCA
B22: ENSG00000070961:be:win_2001|CDS|ENSG00000070961|bound_else_gene|NA|bound_elsewhere_windowed (ssRNA)
RNA: GGGAGUUCUACAGUCCGACGAUCAAAUGAUAUUGUCACCGGCCUUACAUGCAUUGCUGUUGUGGGGAUUGAAGAUCCUGUGAGACCUGAGGUGCCAGAUGCAAUUAAAAAGUGUCAGAGGGCUGGAAUUACUGUGCGGAUGGUCAACAGAGGAUUGAGCAUCA

Sequence of MSI1 full-length (Q61474 whole entry): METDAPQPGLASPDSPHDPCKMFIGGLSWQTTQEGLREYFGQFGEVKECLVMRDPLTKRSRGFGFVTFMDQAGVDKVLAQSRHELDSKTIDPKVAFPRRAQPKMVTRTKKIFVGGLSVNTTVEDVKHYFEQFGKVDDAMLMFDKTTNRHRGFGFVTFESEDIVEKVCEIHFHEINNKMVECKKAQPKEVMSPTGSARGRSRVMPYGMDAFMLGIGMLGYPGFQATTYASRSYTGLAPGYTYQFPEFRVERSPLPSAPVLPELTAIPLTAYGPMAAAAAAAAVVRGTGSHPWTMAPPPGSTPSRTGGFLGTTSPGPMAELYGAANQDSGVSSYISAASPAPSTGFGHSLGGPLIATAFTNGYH

This experiment addresses MSI1 full-length (mouse, UniProt Q61474 1-362). Description: nsRBNS (natural sequence RNA bind-n-seq); RBNS binding buffer (assumed for nsRBNS): 25 mM Tris pH 7.5, 150 mM KCl, 3 mM MgCl2, 0.01% Triton X-100, 500 ug/ml BSA, 20 U/ml SUPERase-In, 4 C; UNK is unkempt and MSI1 is Musashi-1; names of the RNAs are library labels; protein concentration not given here; high values mean tight binding.
On to B1, for which the binding signal came out at 0.384 enrichment R.
As to B2, the binding signal is 0.211 enrichment R.
Regarding B3, the binding signal is 0.864 enrichment R.
As for B4, the binding signal was 1.27 enrichment R.
B5 showed a binding signal of 0.957 enrichment R.
The molecule B6 returned a binding signal of 1.04 enrichment R.
B7 had a binding signal of 0.453 enrichment R.
In the case of B8, the binding signal turned out to be 37.4 enrichment R.
In the case of B9, the binding signal was 19.4 enrichment R.
In the case of B10, the binding signal stood at 0.44 enrichment R.
The result for B11 reads 1.6 enrichment R.
B12 had a binding signal of 12.8 enrichment R.
Molecule B13 registered a binding signal of 8.1 enrichment R.
With B14, the binding signal turned out to be 41.9 enrichment R.
In turn, B15 returned a binding signal of 0.464 enrichment R.
Molecule B16 displayed a binding signal of 1.21 enrichment R.
The result for B17 reads 47.1 enrichment R.
For the molecule B18, the binding signal was 0.233 enrichment R.
B19 came in with a binding signal of 0.337 enrichment R.
B20 yielded a binding signal of 0.344 enrichment R.
Turning to B21, the binding signal was 0.343 enrichment R.
The molecule B22 gave a binding signal of 0.416 enrichment R.

The record behind these values is paper PMC12136788.
